# Structures can show the parent of a compound that is named as a salt. ± gives the uncertainty stated by the source.
# System: NCC-PMP1-C1
# Assay: cell viability relative to DMSO control; higher = less growth inhibition
# Settings: 10 µM; 72 h
# Description: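 NCC-PMP1-C1 pseudomyxoma peritonei cells were seeded in 384-well plates coated with Matrigel and MEF (1e4 cells). Viability was read after 72 h by CCK-8 and expressed as % of the DMSO control, mean ± SD of duplicates.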
row,Compound,cell viability
1,Nc1nc(F)nc2c1ncn2[C@@H]1O[C@H](COP(=O)(O)O)[C@@H](O)[C@@H]1O [Fludarabine Phosphate],-11.4 ± 1.5%
2,Nc1[nH]cnc2ncnc1-2 [Adenine HCl],108 ± 25%
3,O=C1NC(=O)[C@@H](c2cn3c4c(cccc24)CCC3)[C@@H]1c1c[nH]c2ccccc12 [Tivantinib (ARQ 197)],79.8 ± 7.7%
4,COc1cc2ncnc(Nc3ccc(F)c(Cl)c3)c2cc1NC(=O)/C=C/CN1CCCCC1,68.1 ± 1.6%
5,C[C@]1(O)C[C@@H](c2nc(-c3ccc4ccc(-c5ccccc5)nc4c3)c3c(N)nccn32)C1 [Linsitinib (OSI-906)],58.9 ± 2.1%
6,Nc1ncn([C@@H]2O[C@H](CO)[C@@H](O)[C@H]2O)c(=O)n1 [Azacitidine],83.3 ± 6.9%
7,COc1c2ccoc2cc2oc(=O)ccc12 [Bergapten],87.3 ± 5%
8,Nc1cc(C(Cl)=C(Cl)Cl)c(S(N)(=O)=O)cc1S(N)(=O)=O [Clorsulon],117 ± 9.7%
9,CO[C@@]12[C@H](COC(N)=O)C3=C(C(=O)C(C)=C(N)C3=O)N1C[C@@H]1N[C@@H]12 [Mitomycin C],60.3 ± 9.8%
10,N#CC[C@H](C1CCCC1)n1cc(-c2ncnc3[nH]ccc23)cn1,83.6 ± 8.2%
11,CS(=O)(=O)c1ccc(C(=O)Nc2ccc(Cl)c(-c3ccccn3)c2)c(Cl)c1 [Vismodegib (GDC-0449)],90.5 ± 3.3%
12,CC[C@]1(O)C[C@H]2CN(CCc3c([nH]c4ccccc34)[C@@](C(=O)OC)(c3cc4c(cc3OC)N(C=O)[C@H]3[C@@](O)(C(=O)OC)[C@H](OC(C)=O)[C@]5(CC)C=CCN6CC[C@]43[C@@H]65)C2)C1 [Vincristine],50.8 ± 0.53%
13,COc1cc2ncnc(Nc3ccc(F)c(Cl)c3)c2cc1OCCCN1CCOCC1 [Gefitinib(ZD1839)],85.16 ± 0.73%
14,C=CC[C@@H]1/C=C(\C)C[C@H](C)C[C@H](OC)[C@H]2O[C@@](O)(C(=O)C(=O)N3CCCC[C@H]3C(=O)O[C@H](/C(C)=C/[C@@H]3CC[C@@H](O)[C@H](OC)C3)[C@H](C)[C@@H](O)CC1=O)[C@H](C)C[C@@H]2OC [Tacrolimus (FK506)],2.67 ± 1%
15,"O=c1[nH]cc(F)c(=O)[nH]1 [Fluorouracil (5-Fluoracil, 5-FU)]",86.7 ± 7.5%
16,Cc1cc(Nc2ncc(Cl)c(Nc3ccccc3S(=O)(=O)C(C)C)n2)c(OC(C)C)cc1C1CCNCC1 [Ceritinib (LDK378)],-3.34 ± 0.36%
17,Cc1ccc(NC(=O)c2ccc(CN3CCN(C)CC3)cc2)cc1Nc1nccc(-c2cccnc2)n1 [Imatinib Mesylate (STI571)],75.2 ± 4.4%
18,"Cc1[nH]c(/C=C2\C(=O)Nc3ccccc32)c(C)c1CCC(=O)O [Orantinib (TSU-68, SU6668)]",115 ± 2.1%

row,Compound,cell viability
1,Nc1ccn([C@@H]2O[C@H](CO)[C@@H](O)C2(F)F)c(=O)n1 [Gemcitabine],68.1 ± 11%
2,CC1(COc2ccc3c(c2)ncn3-c2ccc3cccc(N4CCC(N)CC4)c3n2)COC1,70 ± 8.6%
3,CN(C)C/C=C/C(=O)Nc1cc2c(Nc3ccc(F)c(Cl)c3)ncnc2cc1O[C@H]1CCOC1 [Afatinib (BIBW2992) Dimaleate],29.3 ± 2.4%
4,Nc1ccn([C@@H]2O[C@H](CO)[C@@H](O)C2(F)F)c(=O)n1 [Gemcitabine HCl],67.5 ± 15%
5,COc1cc2nccc(Oc3ccc(NC(=O)NC4CC4)c(Cl)c3)c2cc1C(N)=O [Lenvatinib (E7080)],69.6 ± 2%
6,Nc1nnc(-c2cccc(Cl)c2Cl)c(N)n1 [Lamotrigine],102.9 ± 0.8%
7,CCOC(=O)[C@H](CCc1ccccc1)N[C@H]1CS[C@H](c2cccs2)CN(CC(=O)O)C1=O [Temocapril HCl],84.76 ± 0.83%
8,CC(C)C(=O)Nc1ccc([N+](=O)[O-])c(C(F)(F)F)c1 [Flutamide],74 ± 38%
9,COC(=O)c1ccc2c(C(=Nc3ccc(N(C)C(=O)CN4CCN(C)CC4)cc3)c3ccccc3)c(O)[nH]c2c1 [Nintedanib (BIBF 1120)],23.9 ± 1.6%
10,CS(=O)(=O)CCNCc1ccc(-c2ccc3ncnc(Nc4ccc(OCc5cccc(F)c5)c(Cl)c4)c3c2)o1 [Lapatinib],50.4 ± 2.3%
11,CCCCC1C(=O)N(c2ccccc2)N(c2ccccc2)C1=O [Phenylbutazone],119 ± 5.4%
12,Fc1ccc(C(c2ccc(F)cc2)N2CCN(C/C=C/c3ccccc3)CC2)cc1 [Flunarizine 2HCl],99.6 ± 22%
13,COc1ccc(C2=N[C@@H](c3ccc(Cl)cc3)[C@@H](c3ccc(Cl)cc3)N2C(=O)N2CCNC(=O)C2)c(OC(C)C)c1 [Nutlin-3],74.1 ± 4.9%
14,O=S(=O)(O)CCS [Mesna],-9.24%
15,CC[C@@H]1/C=C(\C)C[C@H](C)C[C@H](OC)[C@H]2O[C@@](O)(C(=O)C(=O)N3CCCC[C@H]3C(=O)O[C@H](/C(C)=C/[C@@H]3CC[C@H](Cl)[C@H](OC)C3)[C@H](C)[C@@H](O)CC1=O)[C@H](C)C[C@@H]2OC [Pimecrolimus],78.1 ± 5.1%
16,CC(=O)[C@]1(O)Cc2c(O)c3c(c(O)c2[C@@H](O[C@H]2C[C@H](N)[C@H](O)[C@H](C)O2)C1)C(=O)c1ccccc1C3=O [Idarubicin HCl],4.26 ± 0.73%
17,CS(=O)(=O)CCNCc1ccc(-c2ccc3ncnc(Nc4ccc(OCc5cccc(F)c5)c(Cl)c4)c3c2)o1,51.2 ± 7.9%
18,CS(=O)(=O)OCCCCOS(C)(=O)=O [Busulfan],121 ± 7.5%

# Reference: the supplement of paper PMC8877412
